Laboratory results: the supplement of paper PMC11732987, “Enantioselective OTUD7B fragment discovery through chemoproteomics screening and high-throughput optimisation” (Communications Chemistry, 2025)
A number with no mark means an inactive call.

These compounds were tested against COPS5 (UniProt Q92905) (assay: log2 ratio of Biotin-Ahx-Ub-VS probe labelling (fragment/DMSO); higher = less target engagement (more negative = stronger competition), active = hit call of the paper (q ≤ 0.05, log2 ratio ≤ -1)). Conditions: compound concentration: 200 uM; treatment time: 3 h.
Method: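 Competitive ABPP in HEK293T cell lysate. Lysates were treated with each chloroacetamide fragment at 200 µM for 3 h, then with Biotin-Ahx-Ub-VS (0.5 µM, 1 h), NeutrAvidin-enriched and analysed by diaPASEF LC-MS/MS. Protein LFQ was median-normalised; average log2 ratio is fragment/DMSO from an unpaired t-test (n=3 treated, n=44 DMSO). Hits: q ≤ 0.05, log2 ratio ≤ -1, unique peptides ≥ 2.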

COPS5, sequence (Q92905 whole entry, looked up, the tested form may be a part): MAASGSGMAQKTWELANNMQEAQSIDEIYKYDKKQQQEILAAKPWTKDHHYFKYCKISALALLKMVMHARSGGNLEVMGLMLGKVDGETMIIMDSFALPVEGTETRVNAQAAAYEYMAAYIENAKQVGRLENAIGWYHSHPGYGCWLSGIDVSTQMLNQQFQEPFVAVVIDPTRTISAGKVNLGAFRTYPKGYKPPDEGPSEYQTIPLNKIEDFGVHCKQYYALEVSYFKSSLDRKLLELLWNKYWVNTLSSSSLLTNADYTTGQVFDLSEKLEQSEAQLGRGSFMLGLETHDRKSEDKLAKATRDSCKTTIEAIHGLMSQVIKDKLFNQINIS

Row | Structure (SMILES) | log2 ratio of Biotin-Ahx-Ub-VS probe labelling
1 | Cc1ccc(CC(CO)CNC(=O)CCl)cc1 (stereo not given) | 0.0248
2 | CN(C)C(=O)c1ccc(CNC(=O)CCl)cc1 | 0.0838
3 | Cc1ccc(C)c(Oc2ccc(CNC(=O)CCl)cn2)c1.Cl | -0.0158
4 | CN1c2ccccc2C(NC(=O)CCl)CS1(=O)=O (stereo not given) | 0.318
5 | Cl.O=C(CCl)N1CCc2ncncc2C1 | -0.0201
6 | O=C(CCl)NC1CCN(C(=O)C2CCCCC2)CC1 | -0.188
7 | Cl.O=C(CCl)NCCN1CCc2ccccc21 | 0.365
8 | O=C(CCl)N(C1=CCCCC1)C1CC1 | -0.00116
9 | CC(NC(=O)CCl)c1cc2n(n1)CCCC2.Cl (stereo not given) | -0.394
10 | O=C(CCl)N1CCC(C(=O)N2CCCC2)CC1 | -0.223
11 | CC1Cc2ccccc2N1C(=O)CCl (stereo not given) | 0.169
12 | Cc1noc(C)c1CNC(=O)CCl | 0.13
13 | O=C(CCl)N1CCc2nc[nH]c2C1c1ccc(Cl)cc1 (stereo not given) | -0.139
14 | N#Cc1ccc(CNC(=O)CCl)cc1 | 0.228
15 | COCC1C=CCCN1C(=O)CCl (stereo not given) | -0.00365
16 | CCN(C(=O)CCl)C1CCS(=O)(=O)C1 (stereo not given) | -0.0629
17 | Cc1ccc(N(CCC#N)C(=O)CCl)cc1C | 0.127
18 | O=C(CCl)N1CCC(C(=O)N2CCCCCC2)CC1 | -0.0587
19 | Cc1nc(CN2CCCN(C(=O)CCl)CC2)no1.Cl | -0.0569
20 | CC1CN(c2ccc(NC(=O)CCl)cc2)CC(C)O1 (stereo not given) | 0.159

Row | Structure (SMILES) | log2 ratio of Biotin-Ahx-Ub-VS probe labelling
21 | O=C(CCl)Nc1cc(Cl)ccc1-n1cncn1 | -0.332
22 | O=C(CCl)N1c2ccccc2NC(=O)C12CCCC2 | 0.325
23 | Cc1c(C#N)c(NC(=O)CCl)n(Cc2ccco2)c1C | -0.146
24 | CC(O)CC1CCN(C(=O)CCl)CC1 (stereo not given) | -0.25
25 | Cl.O=C(CCl)N1CCCC(c2ncc[nH]2)C1 (stereo not given) | 0.0747
26 | O=C(CCl)Nc1cc2c(cc1Cl)OCCO2 | 0.135
27 | O=C(CCl)N1CCC(c2ccn[nH]2)C1 (stereo not given) | 0.121
28 | Cl.Cn1ncc2c1CC(NC(=O)CCl)CC2 (stereo not given) | -0.0206
29 | CS(=O)(=O)c1ccc(CNC(=O)CCl)cc1 | 0.0587
30 | O=C(CCl)Nc1ccc2c(c1)OC(F)(F)O2 | -0.156
31 | CN(CCc1ncc(Br)cn1)C(=O)CCl.Cl | 0.2
32 | Cn1cc(CN(Cc2ccc(Cl)cc2)C(=O)CCl)cn1 | -0.179
33 | Cc1cccc(C(CNC(=O)CCl)N2CCOCC2)c1.Cl (stereo not given) | 0.0369
34 | O=C(CCl)NCC(=O)N1CCCC1 | -0.0202
35 | O=C(CCl)NC1(c2ccc3c(c2)OCCO3)CCCC1 | -0.172
36 | Cc1conc1C1CN(C(=O)CCl)C1 | 0.0369
37 | Cc1cccc(C)c1NC(=O)CCl | 0.194
38 | O=C(CCl)NCC1(c2ccccc2)CC1 | 0.0827
39 | O=C(CCl)Nc1ccc(Cl)c(F)c1 | 0.155
40 | Cl.Cn1nccc1C(NC(=O)CCl)c1ccccc1 (stereo not given) | 0.313
